Only some compounds are listed: those with a hit (about 3.4% of all), similar ones and a draw of the others.
pPAFAH inh: pPAFAH enzyme inhibitors, primary screen, biochemical, fluorescence polarization, human. Platelet-activating factor acetylhydrolase (Homo sapiens), Q13093. recombinant pPAFAH, FP-rhodamine probe fluorescence polarization. inhibition, % at 3.39 µM. 1.5% of 330,000 active. AID 463082, 2010;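 active = inhibition above the mean inhibition across the screen plus 3 SD, cut at about 25% in these data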;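 note: inhibitors block binding of the rhodamine activity-based probe so polarization drops; 0% = enzyme with DMSO and 100% = wells lacking pPAFAH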
Target sequence (Q13093 whole entry, looked up): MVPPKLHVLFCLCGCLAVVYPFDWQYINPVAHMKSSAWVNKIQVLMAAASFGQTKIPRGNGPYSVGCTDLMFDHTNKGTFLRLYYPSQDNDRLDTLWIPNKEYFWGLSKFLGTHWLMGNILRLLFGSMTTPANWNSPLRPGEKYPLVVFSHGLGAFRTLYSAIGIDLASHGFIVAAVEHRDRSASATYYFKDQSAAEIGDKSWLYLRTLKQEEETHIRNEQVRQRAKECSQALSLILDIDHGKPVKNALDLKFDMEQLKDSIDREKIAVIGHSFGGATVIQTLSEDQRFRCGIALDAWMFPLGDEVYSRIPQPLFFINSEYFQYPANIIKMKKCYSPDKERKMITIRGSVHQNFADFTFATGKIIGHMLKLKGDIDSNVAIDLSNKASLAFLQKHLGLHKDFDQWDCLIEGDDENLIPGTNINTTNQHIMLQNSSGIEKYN
PAFAH1B2 inh: PAFAH1B2 enzyme inhibitors, primary screen, biochemical, fluorescence polarization, human | Platelet-activating factor acetylhydrolase IB subunit alpha2 (Homo sapiens), P68402 | recombinant PAFAH1B2, FP-rhodamine activity probe | inhibition, % at 3.39 µM | 1.2% of 340,000 active;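 active = inhibition above the mean of all tested compounds plus 3 SD, cut at about 24% in these data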;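 note: 0% = enzyme with DMSO and 100% = wells lacking PAFAH1B2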
PP1 counter: PP1-alpha phosphatase inhibitors, primary screen, counter-screen for PP5 inhibitor project, biochemical, fluorescence, OMFP substrate, single point; Serine/threonine-protein phosphatase PP1-alpha catalytic subunit (Homo sapiens), P62136; purified PP1alpha; inhibition, % at 6.7 µM; 0.9% of 320,000 active;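 active = inhibition above the mean inhibition of all tested compounds plus 3 SD, computed separately for each screening campaign, cut at about 15% in these data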
PAFAH1B3 inh: PAFAH1B3 enzyme inhibitors, primary screen, biochemical, fluorescence polarization, human; Platelet-activating factor acetylhydrolase IB subunit alpha1 (Homo sapiens), Q15102; 0.28% of 340,000 active; recombinant PAFAH1B3, FP-rhodamine probe; inhibition, % at 3.39 µM;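 active = inhibition above the screen-wide average of all tested compounds plus 3 SD, cut at about 25% in these data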;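 note: 0% = enzyme with DMSO only and 100% = wells lacking PAFAH1B3 protein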
Target sequence (Q15102 whole entry, looked up): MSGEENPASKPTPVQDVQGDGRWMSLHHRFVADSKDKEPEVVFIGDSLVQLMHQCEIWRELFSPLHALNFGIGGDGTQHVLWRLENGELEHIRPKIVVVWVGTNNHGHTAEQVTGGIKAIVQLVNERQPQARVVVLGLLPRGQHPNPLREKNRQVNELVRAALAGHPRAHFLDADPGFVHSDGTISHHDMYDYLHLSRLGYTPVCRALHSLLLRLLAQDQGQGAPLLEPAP
PAFAH2 FP inh: PAFAH2 enzyme inhibitors, primary screen, biochemical, fluorescence polarization, human | recombinant PAFAH2, FP-rhodamine activity probe | inhibition, % at 3.39 µM | 0.99% of 340,000 active;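 active = inhibition above the mean over all tested compounds plus 3 SD, cut at about 30% in these data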;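 note: inhibitors block probe labeling of enzyme so polarization drops; 0% = enzyme with DMSO and 100% = wells lacking PAFAH2 protein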
PP5 inh: PP5 phosphatase inhibitors, primary screen, biochemical, fluorescence | inhibition, % at 6.7 µM | Serine/threonine-protein phosphatase 5 (Homo sapiens), P53041 | 0.18% of 320,000 active | purified PP5c, OMFP substrate fluorescence;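 active = inhibition above the campaign's mean inhibition across all tested compounds plus 3 SD, cut at about 9.5% in these data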;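 note: 0% = DMSO only and 100% = 100 µM cantharidin control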
PP5 inh confirm: PP5 phosphatase inhibitors, confirmation, biochemical, fluorescence, human. shares compounds with PP5 inh. inhibition, % at 6.7 µM. Purified PP5, fluorogenic phosphatase substrate. 22% of 460 active. AID 2331, 2010; in the data active = inhibition above about 9.5%
PP1 counter 3x: PP1 phosphatase inhibitors, counter-screen for PP5 inhibitor project, biochemical, fluorescence, triplicate; shares compounds with PP5 inh; PP1 enzyme, fluorescent phosphatase substrate; inhibition, % at 6.7 µM; 4% of 460 active; AID 2355, 2010; in the data active = inhibition above about 16%
* hit, by the source's call; x = no result given.

SMILES	pPAFAH inh	PAFAH1B2 inh	PP1 counter	PAFAH1B3 inh	PAFAH2 FP inh	PP5 inh	PP5 inh confirm	PP1 counter 3x
Cc1cccc(NC(=O)CSc2ncnc3nc[nH]c23)c1	6.0	2.1	-4.2	5.9	-1.6	1.5	x	x
O=C(NNc1cc(N2CCCC2)nc(N2CCCC2)n1)c1ccc([N+](=O)[O-])cc1	8.2	3.3	4.3	4.9	0.9	11.0*	34.0*	4.0
CC(=O)c1cccc(NC(=O)CCCN(C)S(=O)(=O)c2ccc(F)cc2)c1	-1.9	0.2	1.0	-1.7	5.8	3.2	x	x
CCOC(=O)c1c(C)[nH]c(C)c1C(=O)COC(=O)/C=C/c1cccc(C(F)(F)F)c1	-1.5	-0.3	1.6	12.6	-4.7	11.5*	8.0	9.1
CCOC(=O)c1nn(-c2ccc(C)cc2)c(=O)c2c(N)scc12	6.6	2.1	3.9	4.3	9.0	10.0*	22.6*	-2.9
O=C(CN1C(=O)c2ccccc2C1=O)Nc1cccc(S(=O)(=O)Nc2ccccc2Cl)c1	6.3	0.3	-3.9	5.7	0.2	11.7*	-0.8	1.2
Cc1ccccc1CSc1nnnn1-c1ccc(C(N)=O)cc1	2.0	7.4	-0.4	0.3	9.6	2.5	x	x
O=C1OCCC1Sc1nnc(-c2ccc3c(c2)OCO3)o1 (stereo not drawn)	3.6	-1.6	-2.0	2.1	4.1	0.7	x	x
CC(C)C[C@H]1CN=C(Nc2ccccc2)N1CCCCc1ccccc1	1.4	1.9	4.4	7.2	0.7	45.6*	-4.3	-6.9
COc1ccc(Oc2ccc3c(C(F)(F)F)cc(C(F)(F)F)nc3n2)cc1	3.2	1.0	0.1	-1.8	-4.9	15.6*	3.0	1.5
COC(=O)c1csc2c(C(F)(F)F)cc(N3CCN(C(=O)Nc4ccccc4)CC3)nc12	-2.0	-1.2	5.8	3.0	0.7	-2.8	x	x
Cc1nn(-c2ccccc2)c2sc(C(=O)NNC(=O)COc3cccc4ccccc34)cc12	-17.6	-16.2	9.3	-23.9	-30.1	-7.2	x	x
O=C1Nc2ccc(Cl)cc2C12Nc1ccccc1-c1nnc(SCc3ccccc3F)nc1O2 (stereo not drawn)	3.7	13.8	-2.5	2.4	-1.0	-0.7	x	x
COCCn1c(N)c(C(=O)NCC2CCCO2)c2nc3ccccc3nc21 (stereo not drawn)	10.1	3.8	4.1	6.4	-2.0	13.4*	15.1*	-3.6
O=C(CCl)NCCN1C(=O)S/C(=C\c2cccnc2)C1=O	-1.3	-7.5	0.3	-1.9	-1.2	0.9	x	x
C#CCOCCOCCOCCNc1nc(N2CCOCC2)nc(N2CCN(C(=O)CCCCCCCCCCNC(=O)[C@@H](CCSC)n3cc(CCO)nn3)CC2)n1	9.9	0.8	-0.8	1.8	1.5	2.5	x	x
O=C(O)c1cc(N/N=C/c2ccncc2)ccc1Cl	-2.6	3.5	-7.6	4.4	0.0	10.9*	-0.3	-2.1
COc1ccc([C@@H]2CC=C(C(=O)O)[C@H](c3ccc(Cl)cc3)N2S(=O)(=O)c2ccc(C)cc2)cc1OC	2.8	11.5	4.1	2.9	3.4	1.8	x	x
O=C(O)c1ccc(S(=O)(=O)/N=C2\C=C(Nc3ccccc3F)C(=O)c3ccccc32)cc1	19.0	57.5*	5.9	61.0*	72.4*	9.6*	42.5*	11.7
Cc1ccc(C(=O)Nc2nnc(C)s2)cc1	-4.9	x	-4.9	x	x	1.7	x	x
CCn1c(=O)c([N+](=O)[O-])c(N2CCN(Cc3ccc4c(c3)OCO4)CC2)c2ccccc21	6.5	-0.5	-2.1	0.2	-1.5	10.2*	-3.5	-1.6
COCCn1c(N)c(C(=O)NCc2cccs2)c2nc3ccccc3nc21	16.9	3.8	0.2	20.6	6.6	10.7*	5.1	3.9
CC1CC(C)CN(S(=O)(=O)N2CCCC(C(=O)NCCCN3CCOCC3)C2)C1 (stereo not drawn)	2.5	2.5	0.8	4.5	5.2	0.6	x	x
CCn1c2ccccc2c2cc(/C=N/NC(=O)c3ccccc3)ccc21	1.9	1.3	0.3	-8.3	-13.8	1.6	x	x
Cc1cccc(S(=O)(=O)Nc2cccc3c2C(=O)c2ccccc2-3)c1	4.5	5.9	5.5	2.3	4.8	-1.9	x	x
SMILES	pPAFAH inh	PAFAH1B2 inh	PP1 counter	PAFAH1B3 inh	PAFAH2 FP inh	PP5 inh	PP5 inh confirm	PP1 counter 3x
CCn1c(NC(=O)c2ccco2)c(-c2ccccc2Cl)c(=O)c2ccccc21	5.1	2.9	-0.7	3.4	-2.7	11.6*	-7.6	-5.1
COc1ccc(OC)c2sc(N(CCN(C)C)C(=O)c3cc(Cl)sc3Cl)nc12	-1.3	8.4	-0.1	2.7	-8.2	10.5*	-0.5	-0.1
CCSc1nc2ccccc2c(=O)n1CCc1ccc(OC)c(OC)c1	-6.4	0.1	-2.7	3.8	-0.6	10.1*	-0.9	0.1
CCN(C(=O)COC(=O)c1ccc(Cl)cc1N)C1CCCCC1	3.5	4.0	-3.3	6.8	1.1	-1.5	x	x
NC(=O)CC(NC(=O)Cc1cccc2ccccc12)c1ccc(N2CCC(Cc3ccccc3)CC2)c([N+](=O)[O-])c1 (stereo not drawn)	1.4	8.0	12.9	8.1	4.5	2.9	x	x
O=c1c2ccc(Cl)cc2[nH]c(=S)n1Cc1cccnc1	-6.1	0.1	-2.7	8.3	-2.4	11.1*	-4.4	-3.3
O=C(NNC(=O)c1ccc[nH]1)Nc1cc(Cl)cc(Cl)c1	-2.0	x	8.1	x	x	15.8*	-2.9	-8.2
Cc1c(CN(C)C(=O)/C=C/c2ccc([N+](=O)[O-])cc2)cnn1C	-1.4	-0.6	2.2	1.4	7.8	0.7	x	x
CC1=CCC2C(=O)N(c3ccc(S(N)(=O)=O)cc3)C(=O)C2C1 (stereo not drawn)	2.8	1.8	-3.0	3.5	2.4	0.1	x	x
COc1cccc(/C=C/C(=O)OCC(=O)Nc2nnc(-c3ccccc3)o2)c1OC	x	5.5	x	8.3	-0.4	x	x	x
CC(=O)c1ccc(NC(=O)C2C3C=CC(O3)C2C(=O)O)cc1 (stereo not drawn)	3.2	9.3	3.7	4.8	-0.3	24.0*	2.9	8.2
CC(=O)Nc1ccc(NC2=C/C(=N/S(=O)(=O)c3cccs3)c3ccccc3C2=O)cc1	30.7*	x	3.3	x	x	13.6*	31.6*	0.0
O=C(c1cc(-c2ccc(Cl)cc2)n(-c2ccc(Cl)cc2)n1)N1CCOCC1	4.5	6.0	-1.1	3.7	-1.4	13.2*	-2.9	-1.5
Cc1ccc(C(=O)NCCSC(C)(C)C)cc1	4.5	1.5	-0.9	8.4	0.0	2.2	x	x

Bioassay records: PubChem, The Scripps Research Institute Molecular Screening Center
